The values below come from PubChem BioAssay AID652105 (National Center for Advancing Translational Sciences (NCATS), 2013).

Hit rate of the full screen: of about 330,000 compounds, about 4,100 (1.2%) were called active. Roughly 2% stayed inconclusive and do not appear here. The list comes from a sample in which actives are over-represented; it also holds similar structures and randomly drawn compounds. Values without a mark were called inactive. How the source made its calls: active means max response of -50% or lower; inconclusive means between -30% and -50%; inactive means -30% or higher.
On the % scale 0 is the no-effect control and ±100 the full control effect.

Phosphatidylinositol 5-phosphate 4-kinase type-2 alpha (Homo sapiens), sequence (P48426 whole entry, looked up): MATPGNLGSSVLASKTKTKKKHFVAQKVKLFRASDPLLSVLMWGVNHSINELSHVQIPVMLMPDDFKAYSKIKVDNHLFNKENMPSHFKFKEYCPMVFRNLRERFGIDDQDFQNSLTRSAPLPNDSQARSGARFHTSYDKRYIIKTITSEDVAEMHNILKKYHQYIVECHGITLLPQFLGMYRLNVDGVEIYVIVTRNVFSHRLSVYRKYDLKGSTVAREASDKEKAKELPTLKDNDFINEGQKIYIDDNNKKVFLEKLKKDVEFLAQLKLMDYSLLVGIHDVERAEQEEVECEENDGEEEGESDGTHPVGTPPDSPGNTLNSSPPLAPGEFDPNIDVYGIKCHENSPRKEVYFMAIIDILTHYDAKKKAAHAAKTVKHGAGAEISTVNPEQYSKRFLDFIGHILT

This experiment addresses Phosphatidylinositol 5-phosphate 4-kinase type-2 alpha (Homo sapiens) (UniProt P48426). Put plainly: qHTS for Inhibitors of phosphatidylinositol 5-phosphate 4-kinase (PI5P4K). Further: value at the top dose of about 77 µM. Conditions: PI5P4Kalpha enzyme, ADP-Glo luminescence, 60 min; active compounds read low. In outline: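 Quantitative HTS of the MLSMR library against PI5P4Kalpha with substrate. ATP added last at 5 microM final; room temperature, 60 minutes. Remaining ATP depleted, ADP converted and read as luminescence.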
Background: Quantitative high-throughput screening tests each substance at several concentrations.
On to `COc1ccc(CCCNC(=O)C2Cc3c(-c4cccc(C(N)=O)c4)ccnc3O2)cc1` (stereo not given), for which the max response is -10.3%.

Turning to `COC1=C/C(=C/c2c(N)n3nc(CC(=O)N4CCOCC4)sc3nc2=O)C=CC1=O`, the max response was -79.3% (active).

As to `Nc1nc(CSc2nnnn2-c2ccccc2)nc(Nc2ccccc2)n1`, the max response was 2.21%.

As for `CCC(c1nnnn1Cc1ccco1)N(Cc1cc2cc(OC)ccc2[nH]c1=O)C1CCCCC1` (stereo not given), the max response is -18.4%.

Turning to `CC(C)Nc1nc(NCCOc2ccccc2Cl)c2sccc2n1`, the max response was -24.4%.

Turning to `C=CCN1C=C2C(=O)C(C)(OC(=O)CCc3ccccc3)C(=O)C=C2C=C1c1ccc(C#N)cc1` (stereo not given), the max response is -25.6%.

With `COC(=O)[C@]12CCCCC=C1N(Cc1ccc(Cl)cc1Cl)C(=O)[C@H](CC(=O)NCc1cccc3ccccc13)C2`, the max response was 20.1%.

Consider `O=C(N/N=C/c1cc(Br)c(O)c([N+](=O)[O-])c1)C(O)(c1ccccc1)c1ccccc1`, for which the max response is -58.4% (active).

Turning to `CCCNC(=O)C1(C)CCN(Cc2csc(-c3ccc(Cl)cc3)n2)C1` (stereo not given), the max response was -11.7%.

Turning to `CCCCC(=O)NNC(=S)NC(=O)C(c1ccccc1)c1ccccc1`, the max response was -62.6% (active).

As for `COc1ccc(Cc2nnc(NS(=O)(=O)Cc3ccccc3)s2)cc1`, the max response was -3.92%.

For the compound `N#Cc1c(-c2ccccc2)cc(-c2ccccc2)nc1SCC(=O)O`, the max response was -13.7%.

As to `c1ccc(-c2cc(-c3ccccc3)[nH]n2)cc1`, the max response was -6.2%.

As to `CCOC(=O)[C@]12CCCC=C1N(CCC1=CCCCC1)C(=O)[C@H](CC(=O)NCCCCc1ccccc1)C2`, the max response is 0.467%.

With `O=S1(=O)C[C@@H](N2CCN(CCO)CC2)[C@H](COCc2ccccc2)N1`, the max response is -1.64%.

On to `C[C@H](CO)N1C[C@H](C)[C@H](CN(C)C(=O)c2ccncc2)OCc2ccccc2-c2c(n(C)c3ccccc23)C1=O`, for which the max response is 0.39%.

With `CC1=C/C(=N\OS(=O)(=O)c2ccccc2)C=CC1=O`, the max response was -78.8% (active).

As for `COc1cccc(/C=N\NC(=O)C2=NNC(=O)C2C)c1O` (stereo not given), the max response was -72.8% (active).

On to `Cc1ccc(S(=O)(=O)N2CCC(=O)N([C@H](COCc3ccccc3)C(C)C)CC2)cc1`, for which the max response is -1.43%.

Regarding `Cc1ccc(NC(=O)Cn2sc3ccccc3c2=O)cc1`, the max response was -87% (active).

With `CCCCc1c(-c2ccc(Cl)cc2)ncn1CCc1ccccc1OC`, the max response was 19%.

Consider `COc1cc(/C=C2\C(=N)N3N=C(CC(=O)N4CCOCC4)SC3=NC2=O)cc(OC)c1OC`, for which the max response is 1.99%.

For the compound `COc1cc2c(C(=O)O)c(C)n(C)c2c2ccccc12`, the max response is -2.64%.

`CC1CCN(c2ccc3c(c2)S(=O)(=O)c2cc(C(=O)O)ccc2C3=O)CC1`: the max response is -56.6% (active).

As for `O=C1CC(c2ccccc2)=NN1c1ccc([N+](=O)[O-])cc1`, the max response was -52.7% (active).

Turning to `NC(c1csc(NC(=O)Nc2cccc(C(F)(F)F)c2)n1)C1CCCCC1` (stereo not given), the max response was 10.5%.

With `CC(C)C[C@@H](COCc1ccc(Cl)cc1)N1CCN(C(=O)c2ccc(Cl)cc2Cl)CCC1=O`, the max response was 15.2%.

On to `CC1(C(=O)NCc2ccc(F)c(F)c2)Cc2c(-c3ccc4c(c3)OCO4)ccnc2O1` (stereo not given), for which the max response was 0.999%.

As for `CCOC(=O)[C@]12CCCC=C1N(CCC1=CCCCC1)C(=O)[C@H](CC(=O)NCCCOC)C2`, the max response was -1.91%.

In the case of `CN1CCN(/N=C/c2ccc(-c3ccc([N+](=O)[O-])cc3)o2)CC1`, the max response was -0.908%.

As to `CN(C)C(=O)c1cccc(-c2cnc3sc(NCc4ccc5c(c4)OCO5)nn23)c1`, the max response was -16.9%.

For `CN1CCN(c2ccc3c(c2)OC[C@H](Cc2ccccc2)NS3(=O)=O)CC1`, the max response is 6.74%.

For the compound `C=C1C(=O)[C@]23C[C@H]1CCC2[C@@]1(C)C(C[C@@H]3O)[C@](C)(C(=O)O)CC[C@@H]1O` (stereo not given in full), the max response was 3.48%.

Regarding `O=C1c2ccccc2C(c2nc3ccccc3[nH]2)N1c1ccccc1` (stereo not given), the max response was -0.58%.

For the compound `COC(=O)c1ccc2nc(-c3cccc(Br)c3)c(Cc3ccccc3C(F)(F)F)n2c1`, the max response is 4.18%.

Take `Cc1cccc(C)c1Cn1c(C)c(C(=O)NCc2cccc(Cl)c2)sc1=O`: the max response is 9.15%.

Turning to `CSc1ccc(CN2CCC2(C)C(=O)NCc2ccccc2Br)cc1` (stereo not given), the max response was 17.1%.

For `N#Cc1cccc(NC(=O)c2cc(C3CCCCN3C(=O)CCc3ccccc3)on2)c1` (stereo not given), the max response was -3.06%.

Take `Cn1c(SCC(=O)Nc2ccc(Cl)cc2)nc(O)cc1=O`: the max response was -57.1% (active).

Take `CCc1nc2c(OCCc3cccc(OC)c3)cccn2c1N(C)C(=O)c1ccc(C)cc1`: the max response was 2.18%.

For the compound `CC(C)(C)OC(=O)N1CCN(C(=O)c2[nH]c(C(F)(F)F)nc2-c2ccccc2)CC1`, the max response is 6.39%.

`O=C(COc1ccc(-n2cnnn2)cc1)Nc1ccccc1Cl`: the max response was -51.4% (active).

In the case of `Cc1cc(C)n2c(Nc3c(C)cccc3C)c(CCc3ccccc3)nc2n1`, the max response is 0.703%.

Turning to `O=C(COC(=O)CCC(=O)c1cccs1)NCc1ccco1`, the max response was -63% (active).

For the compound `Cc1ccnc(SC2CC(=O)N(c3ccccc3)C2=O)n1` (stereo not given), the max response was -1.33%.

`CC(C)C[C@H]1CNC(=O)C(=O)N1C[C@@H]1CCCN1C[C@H](Cc1ccccc1)N1C[C@H](CC(C)C)N(CC2CCCCCC2)C(=O)C1=O`: the max response was -0.689%.

As for `CN(C)C(=O)N=NC(=O)N(C)C`, the max response is -58.3% (active).

Consider `Cc1nc(Cl)c(C#N)c2c1CCCC2`, for which the max response was -4.68%.

Take `CCCNC(=O)C1(C)CCCN(C(=O)c2oc3ccccc3c2C)C1` (stereo not given): the max response is -7.4%.

With `CC(=O)c1ccc(-c2cnc3c(NC=O)cc(-c4cccc(NS(C)(=O)=O)c4)cn23)cc1`, the max response is -83.7% (active).

With `Cc1cccc(-c2cnc(C(O)c3ccc4ccccc4c3)[nH]2)c1` (stereo not given), the max response was -4.33%.

Turning to `Nc1ccccc1SCc1cc([N+](=O)[O-])cc2c1OCOC2`, the max response was 0.872%.

For the compound `COc1ccccc1Cc1c(-c2ccc(Cl)cc2)nc2ccc(Cl)cn12`, the max response was -3.05%.

Take `NC(=O)CSc1nnc(NC(=O)c2ccc3ccccc3c2)s1`: the max response is -9.56%.

With `COC(=O)C1=C(C)N(C)C(=O)NC1c1ccc([N+](=O)[O-])o1` (stereo not given), the max response was -6.27%.

As for `CCOC(=O)[C@]12CCC=C1N(Cc1cccc3ccccc13)C(=O)[C@H](CC(=O)NCc1cccc(C(F)(F)F)c1)C2`, the max response is 11%.

On to `CCCCN(C=O)c1c(CC)nc2c(OCc3ccccc3C(=O)OC)cccn12`, for which the max response was -7.91%.

In the case of `CC1Cc2[nH][nH]c(=O)c2C(C2CCCC2)O1` (stereo not given), the max response is 0.644%.

Turning to `CCCc1ccc(C(O)c2ncc(-c3cccc(OC)c3)[nH]2)cc1` (stereo not given), the max response is 14%.

`COc1ccc(Br)cc1/C=N/NC(=O)c1cccc(S(=O)(=O)N2CCOCC2)c1`: the max response was -4.11%.

With `Cc1cc(C(=O)N2CCCC2(C)C(=O)O)c(C)o1` (stereo not given), the max response was -1.39%.

Regarding `CCCNC(=O)C1(C)CCN(Cc2ccc(Cl)c(Cl)c2)C1` (stereo not given), the max response was 6.81%.

As to `CC1=C(C(=O)N(C(C)C)C(C)C)CC(CC(=O)NCCCCc2ccccc2)C(=O)N1CCC1=CCCCC1` (stereo not given), the max response is -0.015%.

As to `CC(C)NC(=O)C1(C)CCCCN1Cc1cccc(C(F)(F)F)c1` (stereo not given), the max response was 22.3%.

With `CCCCn1nnnc1C(c1cccc(OC)c1OC)N1CCN(C/C=C/c2ccccc2)CC1` (stereo not given), the max response is 0.353%.

As to `NC(=O)CCN1CCN(S(=O)(=O)/C=C/c2ccccc2)CC1`, the max response was 0.132%.

On to `O=C1NC[C@H](CCCCN2CCN(CCc3ccccc3)C(=O)C2=O)N(CC2CCCCC2)C1=O`, for which the max response is -2.74%.

Regarding `CCOC(=O)C(C(=O)c1ccccc1)C(c1ccccc1)c1nccc2ccccc12` (stereo not given), the max response is -6.07%.

As for `CCNC(=O)c1cc2c(c(-c3cccc(-c4cncnc4)c3)n1)[C@H](CCO)N(C(C)=O)C2`, the max response is 1.34%.

In the case of `CN(C)C(=O)c1cccc(-c2cnc3c(NC=O)cc(-c4ccc(F)cc4)cn23)c1`, the max response is -50.2% (active).

`O=c1[nH]c2ccccc2n2c(-c3ccccc3)nnc12`: the max response is -92.9% (active).

With `CCOc1ccc(NC(=O)CCNC(=O)c2ccc(Br)cc2)cc1`, the max response is -0.675%.

Turning to `COc1ccc(C2=NN(c3nc4ccccc4s3)C(=O)C2)cc1`, the max response is -57.5% (active).

On to `CC(C)CN1C(=O)CN(S(C)(=O)=O)CC1(C)C(=O)NCc1ccccc1` (stereo not given), for which the max response is -3.28%.

Turning to `CCOC(=O)C1(C)CCCN(C(=O)c2ccc(F)c(Cl)c2)C1` (stereo not given), the max response was -14.5%.

With `O=c1ccc2c(-c3ccccc3S(=O)(=O)O)c3ccc(O)c(O)c3oc-2c1O`, the max response is -99.8% (active).

Turning to `COc1cc(CN2CC(C)CC(C)C2)cc([N+](=O)[O-])c1O` (stereo not given), the max response is 0.224%.

With `CCc1cc(-c2nnn(CCC3COCCO3)c2CC)ccc1-c1cn(Cc2ccc3ccccc3c2)nn1` (stereo not given), the max response was 10.5%.

Consider `O=C(NC(=S)Nc1ccc(S(=O)(=O)N2CCOCC2)cc1)c1ccccc1[N+](=O)[O-]`, for which the max response was -13.4%.

As to `CS(=O)(=O)c1ccc2nc(NC(=O)C3C4C=CC(C4)C3C(=O)O)sc2c1` (stereo not given), the max response is -8.9%.

Regarding `O=C(COc1ccccc1)Nc1ccc(C(=O)N2CCCC2)cc1`, the max response is 6.33%.

With `CCc1nc2ccc(C(=O)NC3CCN(Cc4ccccc4)CC3)cn2c1N(CC)CCOC`, the max response is -1.84%.

As for `Nc1cccc(-c2cncc(N3CCN(Cc4ccccn4)CC3)n2)c1`, the max response is -6.48%.

Consider `N=c1c2c3c(sc2ncn1N)CCCCC3`, for which the max response was 0.011%.

Take `CC=CCn1c(SCCCc2ccccc2)nc2c1c(=O)[nH]c(=O)n2C`: the max response is -3.45%.
